The source made the active and inactive calls.

The experiment is described as follows: E. coli DRC41 culture turbidity changes, primary screen, E. coli filamentation inducer project, strain DRC41, OD650, 48 h (AID 1152).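 Note: E. coli MC1000 strain DRC41 lacking acrAB efflux pump and sulA.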 Conditions: E. coli DRC41 (acrAB sulA), higher = more signal, called active from +8 up or from −8 down.
As for `CC(C)Cc1ccc(CN2CC[C@@H](NC(=O)Nc3ccccc3)C2)cc1`, the z-score is -3.31 (inactive).

With `CC(C)C[C@@H]1NC(=O)[C@@H]2C[C@H](C(=O)NCCCCN(C)C)[C@H](c3cccc(OCCO)c3)N2C1=O`, the z-score is 0.471 (inactive).

Turning to `CC1CC/C=C\[C@H]2OC34C=CCN(C(C)C)C(=O)[C@H]3N(CCCCCCO)C(=O)[C@@H]4C2C(=O)O1` (stereo not given in full), the z-score is 3.07 (inactive).

Consider `COc1ccc(CCNC(=O)[C@@]2(Sc3ccc(C)cc3)CC(=O)N(C3Cc4ccccc4C3)[C@@H]2c2ccc(CO)cc2)cc1`, for which the z-score is -0.336 (inactive).

On to `COc1ccc(-c2nc(-c3ccccc3)c3c(c2C)CO[Si]3(C(C)C)C(C)C)cn1`, for which the z-score was -1.41 (inactive).

Turning to `CCCC[C@@H]1C[C@H]1[C@@H](NC(=O)c1cccs1)c1ccc(C(F)(F)F)cc1`, the z-score is -2.61 (inactive).

As for `CN1C(=O)C2C=CC(C(O)c3ccc(F)cc3)N(Nc3ccccc3)C2C1=O` (stereo not given), the z-score was -1.69 (inactive).

Consider `OCC1CC(c2ccccc2)=NO1` (stereo not given), for which the z-score is 0.727 (inactive).

As to `COC1OC[C@]2(C)[C@H]3C4=C(CN2C(=O)OC(C)(C)C)[C@H](C)C(CO)C(CO)C4CC[C@@H]13` (stereo not given in full), the z-score is -0.787 (inactive).

Take `NCCCCCCNC(=O)[C@@H]1C[C@@H]2C(=O)N[C@@H](CCCCN)C(=O)N2[C@@H]1c1cccc(OCCO)c1`: the z-score was 0.68 (inactive).

In the case of `CCOC(=O)C1=C[C@@H](c2ccccc2)N(S(=O)(=O)c2ccc(C)cc2)[C@H]1c1ccccc1Cl`, the z-score was -1.18 (inactive).

Take `CCOc1cc(C(O)C2C=CC3C(=O)N(c4ccccc4)C(=O)C3N2Nc2ccc(C#N)cc2)ccc1O` (stereo not given): the z-score was -1.17 (inactive).

As for `CCCCCCCCCCC(O)C1C=CC2C(=O)N(C)C(=O)C2N1NC(=O)OC(C)(C)C` (stereo not given), the z-score is -3.07 (inactive).

Take `NCCCCCNC(=O)[C@@H]1C[C@@H]2C(=O)NCC(=O)N2[C@@H]1c1cccc(OCCO)c1`: the z-score was 1.81 (inactive).

`[N-]=[N+]=NCc1ccccc1[C@H]1OC(c2ccc(OCCCO)cc2)=N[C@@]1(CCS(=O)(=O)c1ccccc1)C(=O)N1CCCCC1`: the z-score is -0.193 (inactive).

Regarding `CCOC(=O)C[C@H]1[C@H](OC(=O)c2ccccc2-c2ccccc2)[C@@H](NC(=O)c2ccc(-c3ccccc3)cc2)c2cc(OCCCO)ccc2N1C(=O)c1ccc2ccccc2n1`, the z-score is -0.485 (inactive).

For `CCCCCCc1nc(C2CC2)cc2c1[Si](C(C)C)(C(C)C)OC2`, the z-score is -0.611 (inactive).

Take `O=C1C[C@@](C(=O)NCCN2CCOCC2)(c2ccc([N+](=O)[O-])cc2)[C@@H](c2ccc(CO)cc2I)N1C1CCCCC1`: the z-score was 0.82 (inactive).

Regarding `COC(=O)[C@@]1(Cc2ccc(OC)cc2)[C@H]2c3cc(C(=O)N4CCCC4)n(Cc4c(-c5ccccc5)noc4C)c3C[C@H]2CN1C(=O)c1ccccc1`, the z-score is -0.615 (inactive).

Take `CC(C)(C)N1CC=CC23O[C@@H]4C=CCCOC(=O)C4[C@H]2C(=O)N(CCO)[C@@H]3C1=O` (stereo not given in full): the z-score is 0.209 (inactive).

Regarding `O=C1O[C@@H](c2ccccc2)[C@@H](c2ccccc2)N2[C@@H](c3ccccc3OCCO)[C@]3(C(=O)Nc4ccc(C#CCCO)cc43)[C@@H](C(=O)N3CCCCCCC3)[C@H]12`, the z-score was -0.723 (inactive).

Regarding `CO[C@]12C=C(Br)[C@@H](C[C@@H]1c1cccc(C)c1)[C@@]1(CO1)C2=O`, the z-score is -0.009 (inactive).

Consider `O=C1C2C=CC(C(O)c3ccccc3)N(Nc3ccccc3F)C2C(=O)N1c1ccccc1` (stereo not given), for which the z-score is 0.0394 (inactive).

`CC[C@H]1C2=C3C(CC[C@H]4C(OCc5ccc(F)cc5C(F)(F)F)OC[C@](C)([C@@H]34)N(C(=O)OC(C)(C)C)C2)C(COC)C1COC` (stereo not given in full): the z-score was -1.22 (inactive).

As for `Cc1ccc(S[C@]2(C(=O)O)CC(=O)N(C3Cc4ccccc4C3)[C@@H]2c2ccc(CO)cc2)cc1`, the z-score is -0.0458 (inactive).

With `COc1ccc(NC(=O)O[C@H]2[C@H](OC(=O)Nc3ccccc3)[C@@H](OC(=O)Nc3ccccc3)[C@@H](OC)O[C@@H]2CO)cc1`, the z-score is -0.302 (inactive).

Take `CCCC[C@@H]1C[C@H]1[C@@H](NC(=O)Cc1ccccc1)c1ccc(-c2ccccc2)cc1`: the z-score was -0.71 (inactive).

As to `N#Cc1ccc(NN2C(C(O)c3ccc(F)cc3)C=CC3C(=O)N(c4ccccc4)C(=O)C32)cc1` (stereo not given), the z-score is -0.922 (inactive).

As for `[N-]=[N+]=NCc1ccccc1C[C@]1(C(N)=O)N=C(c2ccc(OCCCO)cc2)O[C@H]1c1ccccc1`, the z-score is 1.06 (inactive).

As to `COCCCNC(=O)[C@@]1(Cc2ccccc2N=[N+]=[N-])N=C(c2ccc(OCCCO)cc2)O[C@H]1c1ccccc1`, the z-score was -0.3 (inactive).

In the case of `CN(C)CCCNC(=O)[C@@H]1c2ccccc2C(=O)N(Cc2ccccc2Cl)[C@H]1c1ccc(CO)cc1`, the z-score was 0.681 (inactive).

As for `C=C(/C(=C/C[C@H](OC(=O)c1ccncc1)c1ccc(CO)o1)c1cc(C(=O)OC)ccc1OC)C(C)C`, the z-score was -0.23 (inactive).

As to `C=CCC(OC(C)=O)[C@@H]1[C@@H](N(Cc2ccc(-c3cccc(C(F)(F)F)c3)o2)C(=O)c2ccc(-c3ccccc3)cc2)c2cc(OCCCO)ccc2N1C(=O)c1ccc2ccccc2n1` (stereo not given in full), the z-score is -0.662 (inactive).

For `CCCCN1CC=CC23O[C@@H]4/C=C\CCC(C)OC(=O)C4[C@H]2C(=O)N(C(CO)C(C)C)[C@@H]3C1=O` (stereo not given in full), the z-score is -0.0695 (inactive).

With `[N-]=[N+]=Nc1ccccc1[C@H]1OC(c2ccc(OCCCO)cc2)=N[C@@]1(Cc1ccccc1)C(=O)N1CCCCC1`, the z-score was 0.546 (inactive).

The record behind these values is PubChem BioAssay.
